Assay outcomes: PubChem, several laboratories
Shown is part of a subset that was picked to be rich in hits.
ARNT-TACC3 inh = disruptors of human ARNT/TACC3 interaction; 390,000 compounds, 0.66% hits; inhibition, % at 9.99 µM; AlphaScreen His-ARNT PAS-B/GST-TACC3 binding, luminescence; TACC3 fragment carries E629A point mutation; AID 623870;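 active means mean inhibition of replicates at least 50% and at least half of replicates each reaching 50%; inconclusive means half or more replicates reach 50% but mean below 50%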;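 further: 0% = complete ARNT plus TACC3 wells and 100% = ARNT alone without TACC3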
ERp5 block = inhibitors of human ERp5; inhibition, % at 9.99 µM; ERp5 insulin aggregation, absorbance 650 nm, 90 min; 350,000 compounds, 0.05% hits;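 active means mean replicate inhibition above about 25%, with every replicate also reaching it, limit read from the data, passing the limit was not always enough; inconclusive means only one of those two criteria met; inactive means neither criterion met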
PDI inh = blocks human protein disulfide isomerase activity; P07237; PDI insulin aggregation turbidity, A650, 90 min; inhibition, % at 10 µM; 350,000 compounds, 0.052% hits;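 active means mean inhibition across replicates of 30% or more, whatever share of single replicates reach that level; inconclusive means mean inhibition below 30% while every single replicate reaches 30%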
ALR inh = human ALR oxidase inhibition via reduced H2O2; P55789; inhibition, % (no concentration beside the values); purified ALR, DTT oxidation, H2O2 HRP-luminol luminescence; AID 485317; 290,000 compounds, 3.8% hits;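 active means mean replicate inhibition above about 79%, with every replicate also reaching it, limit read from the data; inconclusive means only one of the two criteria met; inactive means mean below limit and not every replicate reaching it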
NRP1-CendR mod = NRP-1/CendR interaction modulation. inhibition, % at 25 µM. FAM-RPARPAR peptide binding to NRP-1, fluorescence polarization. 360,000 compounds, 0.85% hits. O14786;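 active means inhibition or corrected inhibition above about 18%, plus a signal ratio from 0.5 to 1.5, limit read from the data, passing the limit was not always enough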
Target sequence (O14786 whole entry, looked up): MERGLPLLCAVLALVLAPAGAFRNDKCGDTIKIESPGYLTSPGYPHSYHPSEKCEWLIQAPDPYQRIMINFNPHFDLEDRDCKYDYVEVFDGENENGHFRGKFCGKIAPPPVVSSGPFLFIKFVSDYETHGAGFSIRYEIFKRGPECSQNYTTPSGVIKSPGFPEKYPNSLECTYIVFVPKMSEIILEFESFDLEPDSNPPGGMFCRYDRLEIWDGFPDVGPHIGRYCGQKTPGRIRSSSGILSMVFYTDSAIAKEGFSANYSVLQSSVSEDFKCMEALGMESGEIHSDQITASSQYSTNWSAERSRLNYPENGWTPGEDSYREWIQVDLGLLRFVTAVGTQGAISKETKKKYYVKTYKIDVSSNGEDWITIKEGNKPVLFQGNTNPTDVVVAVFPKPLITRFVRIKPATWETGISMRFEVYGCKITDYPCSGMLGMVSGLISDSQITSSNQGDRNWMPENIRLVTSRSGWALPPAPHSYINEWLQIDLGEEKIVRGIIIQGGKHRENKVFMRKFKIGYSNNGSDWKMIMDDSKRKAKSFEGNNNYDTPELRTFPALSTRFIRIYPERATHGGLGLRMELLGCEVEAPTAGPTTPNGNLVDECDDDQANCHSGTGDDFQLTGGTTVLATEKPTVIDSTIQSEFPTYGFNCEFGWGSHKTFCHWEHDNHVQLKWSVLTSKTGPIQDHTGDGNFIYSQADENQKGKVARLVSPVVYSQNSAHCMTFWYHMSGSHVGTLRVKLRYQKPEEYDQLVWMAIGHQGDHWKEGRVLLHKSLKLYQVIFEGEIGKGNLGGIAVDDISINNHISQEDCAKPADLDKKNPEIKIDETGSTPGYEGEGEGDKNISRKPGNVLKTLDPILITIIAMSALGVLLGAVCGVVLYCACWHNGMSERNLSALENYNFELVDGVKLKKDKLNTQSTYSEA
PglD inh = PglD (C. jejuni) enzyme inhibition; purified PglD enzyme, DTNB colorimetric CoA detection; inhibition, % at 12.5 µM; 360,000 compounds, 0.098% hits; AID 602405; in the data active means inhibition above about 16%, passing the limit was not always enough; inconclusive means no clear call, values can overlap the other calls
An asterisk follows results filed as active; ? = inconclusive; nt = no result given; ! = not active in a repeat.

SMILES	ARNT-TACC3 inh	ERp5 block	PDI inh	ALR inh	NRP1-CendR mod	PglD inh
CC(=O)Nc1cccc(NC(=O)CSc2ncc(-c3ccc(Cl)cc3)n2Cc2ccco2)c1	10.0	nt	-2.4	91.5*	-0.8	-1.3
COc1ccc(NC2CCCN(C(=O)CSc3ccccc3)C2)cc1OC (stereo unspecified)	-2.5	2.3	-3.9	-15.6	18.3	-1.3
COCC(=O)N(C)C[C@@H]1Oc2ncc(C#Cc3ccccc3)cc2C(=O)N([C@@H](C)CO)C[C@@H]1C	-3.6	-0.9	nt	nt	nt	-2.6
CCCCc1ccc(NC(=O)CSC2=C(C#N)C(c3ccco3)C3=C(CCCC3=O)N2)cc1 (stereo unspecified)	-11.7	nt	2.9	98.5*	-4.4	2.7
COc1ccccc1N1CCN(/N=C/c2cc(OC)c(O)c(OC)c2)CC1	7.3	-0.8	3.7	98.8*	4.7	0.9
Cc1ccc(C(=O)C=Cc2ccc3c(c2)OCO3)c(C)c1	nt	9.6	13.3	nt	-0.4	nt
Cc1ccc(S(=O)(=O)N2CCN(C(=O)CCc3nc4ccccc4c(=O)[nH]3)CC2)c(C)c1	-4.5	26.4*	-4.4	-0.3	-7.8	-1.4
C[C@@H]1CN([C@@H](C)CO)C(=O)Cc2cc(NC(=O)Cc3ccccc3)ccc2O[C@@H]1CN(C)S(=O)(=O)c1ccc(F)cc1	7.8	-2.5	nt	nt	nt	0.9
Cc1ccc(S(=O)(=O)N[C@H]2CC[C@H](CC(=O)N3CCN(c4ccccc4)CC3)O[C@@H]2CO)cc1	nt	0.7	nt	nt	nt	-4.1
C[C@H]1CN([C@@H](C)CO)C(=O)c2cc(C3=CCCCC3)cnc2O[C@H]1CN(C)C(=O)c1ccccn1	-9.1	1.9	nt	nt	nt	-2.1
Cc1nc2c(C)cccc2cc1C(=O)N/N=C/c1cccc([N+](=O)[O-])c1	3.0	3.3	-6.3	98.1*	3.4	1.4
CCOC(=O)c1ccc(N2C(=O)CC(SCC(=O)Nc3ccc(S(N)(=O)=O)cc3)C2=O)cc1 (stereo unspecified)	nt	-1.4	-2.9	99.0*	6.5	nt
CCOc1ccc(NC(=O)CSc2nnc(-c3ccccc3)n2N)cc1	-19.6	nt	3.3	-2.8	-8.7	-9.5
CS(=O)(=O)c1ccc2c(c1)sc1nc(=O)c(/C=C3/C=CC(=O)C(O)=C3)c(N)n12	18.1	-0.4	1.1	90.0*	-291.7	nt
Cc1ccc(N2C(=O)CC(SCC(=O)Nc3ccc(S(N)(=O)=O)cc3)C2=O)cc1 (stereo unspecified)	3.8	-0.3	-2.7	98.8*	8.2	nt
Nc1ccc(N2CCCCCC2)cc1	nt	nt	nt	98.5*	nt	nt
O=C(O)C(Cc1ccccc1)N1C(=O)/C(=C/c2cccs2)SC1=S (stereo unspecified)	38.2	-0.7	-4.4	nt	-46.3	nt
CN1C[C@@H]2[C@H](c3ccccc31)[C@H](CO)N2C(=O)C1CCCCC1	-2.3	1.1	nt	nt	nt	-0.1
COc1ccc(N2CCN(C(=O)NCc3ccc(OC)c(Cl)c3)CC2)cc1	1.4	-4.9	-0.8	-57.8	5.6	nt
CCCC#Cc1cnc2c(c1)C(=O)N([C@H](C)CO)C[C@@H](C)[C@@H](CN(C)C(=O)CCN1CCCCC1)O2	1.8	-2.6	nt	nt	nt	2.2
Cc1nn(-c2ccccc2)c(N)c1Sc1ccc([N+](=O)[O-])cc1	7.3	nt	-9.3	40.4	44.5*	nt
O=C(c1ccccc1)N1CCN(c2ccc(Cl)cc2)CC1	-3.7	6.5	2.1	65.8	-1.0	-1.0
CCc1cc2c(=O)c(-c3nc4ccccc4n3C)coc2c(CN2CCN(C)CC2)c1O	1.9	nt	1.5	-13.8	22.1*	-3.6
O=C(COC(=O)c1ccc(Br)o1)Nc1ncc([N+](=O)[O-])s1	nt	-15.1	-6.0	96.5*	-26.7	nt
O=C(NCc1ccc2c(c1)OCO2)C1CC(=O)N(c2ccc(O)cc2)C1 (stereo unspecified)	1.5	nt	18.9	99.1*	-5.9	-5.7
SMILES	ARNT-TACC3 inh	ERp5 block	PDI inh	ALR inh	NRP1-CendR mod	PglD inh
Cc1ccc(C(=O)OCC(=O)c2ccc(Cl)s2)s1	-5.2	nt	8.0	-2.9	34.1*	-0.1
O=C(CSc1nccn1Cc1ccco1)Nc1cccc(F)c1	-15.5	-3.3	-0.3	-1.1	1.6	-1.6
COc1cc(/C=N/n2c(=S)[nH]nc(C)c2=O)cc([N+](=O)[O-])c1O	nt	0.0	-4.3	12.9	4.3	2.8
Cc1c(N=NC2=C(O)CC(C)(C)CC2=O)c(=O)n(-c2ccccc2)n1C	60.8*	4.6	4.9	10.7	-14.7	nt
CC(=O)c1ccc(N2CCN(C(=O)Nc3ccc(C)cc3)CC2)cc1	-18.9	3.6	-2.8	-23.5	15.4	-1.6
Cc1ccc(NC(=O)CCNC(=O)c2ccco2)cc1	-2.7	nt	9.7	-25.1	6.3	nt
Cc1ccc2nc(-c3ccc(SCC(=O)O)nc3)[nH]c2c1	7.7	nt	18.0	98.5*	-1.7	-1.1
CC(C)c1ccc(NC2CCCN(C(=O)CCN3CCCO3)C2)cc1 (stereo unspecified)	-1.4	-0.3	0.3	67.1	6.3	-10.2
Cc1cc(C)c2ccc(N)nc2c1O	21.6	nt	-2.6	91.4*	5.1	4.7
Cc1ccc(S(=O)(=O)N2CCOCC2)cc1NC(=O)CNCc1ccccc1Cl	-0.7	-4.3	8.8	nt	4.4	2.1
C[C@H]1CN([C@@H](C)CO)C(=O)c2ccccc2-c2ccccc2CO[C@H]1CN(C)S(=O)(=O)c1ccccc1	-8.1	0.2	nt	nt	nt	3.6
O=C(CSCc1ccco1)c1ccc(Cl)s1	nt	nt	nt	98.0*	nt	nt
CN1CCN(Cc2c(O)ccc3cc(Br)ccc23)CC1	nt	-1.8	nt	78.2*	nt	nt
CCC(=O)N1CCc2cc(S(=O)(=O)CCC(=O)Nc3ccc(CC)cc3)ccc21	-1.7	nt	8.5	-1.1	-0.9	5.6
COc1ccc(S(=O)(=O)Nc2ccc3c(c2)C(=O)N([C@H](C)CO)C[C@H](C)[C@@H](CN(C)C(=O)CCC(F)(F)F)OCCCC[C@@H](C)O3)cc1	0.2	-2.7	nt	nt	nt	-2.8
CCOc1cc(/C=C2\C(=O)ON=C2c2ccccc2)ccc1OC	1.7	-0.5	1.8	92.3*	8.5	-8.2
CCC(=O)NC(C)C(c1cccs1)N1CCN(c2ccccc2)CC1 (stereo unspecified)	-0.3	-9.4	-0.6	98.9*	2.7	-2.2
C[C@@H]1CN([C@H](C)CO)C(=O)c2cccc(NC(=O)C3CC3)c2O[C@@H]1CN(C)S(=O)(=O)c1cn(C)cn1	-0.8	0.2	nt	nt	nt	-0.6
O=C1N/C(=N\S(=O)(=O)c2ccccc2)S/C1=C\c1cc([N+](=O)[O-])ccc1O	nt	-1.7	1.2	22.2	-264.1	-5.1
COCc1cn(CC[C@H]2CC[C@@H](NC(=O)Nc3ccc4c(c3)OCO4)[C@H](CO)O2)nn1	-15.8	2.2	nt	nt	nt	1.0
CCCC(=O)N1CC2(C1)CN(C(=O)CC)[C@@H](CO)c1c2c2ccc(OC)cc2n1C	nt	-3.6	nt	nt	nt	nt
CN1CCN(S(=O)(=O)c2ccc(N3CCN(c4ccc(O)cc4)CC3)c([N+](=O)[O-])c2)CC1	7.6	3.5	17.2	98.0*	13.0	nt
CO[C@@H]1CN(C)C(=O)c2cc(NC(=O)NC(C)C)ccc2OC[C@@H](C)N(Cc2ccc(-c3ccccn3)cc2)C[C@H]1C	4.0	-1.0	nt	nt	nt	3.7
